Assay outcomes (PubChem BioAssay)
An excerpt weighted towards active compounds, which were near 1.3% of everything screened.
RXFP1 antag = RXFP1 (human) relaxin receptor antagonism; Q9HBX9; actives 0.59% (n = 350,000); HEK293-RXFP1, relaxin-stimulated cAMP HTRF, 30 min; hits give low values; activity change, negative = inhibition, % at 57.5 µM;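 active = activity change of -60% or lower, but not beyond a set lower limit; inconclusive = change between -60% and -40%, or beyond the set limit; inactive = change above -40%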
Target sequence (Q9HBX9 whole entry, looked up): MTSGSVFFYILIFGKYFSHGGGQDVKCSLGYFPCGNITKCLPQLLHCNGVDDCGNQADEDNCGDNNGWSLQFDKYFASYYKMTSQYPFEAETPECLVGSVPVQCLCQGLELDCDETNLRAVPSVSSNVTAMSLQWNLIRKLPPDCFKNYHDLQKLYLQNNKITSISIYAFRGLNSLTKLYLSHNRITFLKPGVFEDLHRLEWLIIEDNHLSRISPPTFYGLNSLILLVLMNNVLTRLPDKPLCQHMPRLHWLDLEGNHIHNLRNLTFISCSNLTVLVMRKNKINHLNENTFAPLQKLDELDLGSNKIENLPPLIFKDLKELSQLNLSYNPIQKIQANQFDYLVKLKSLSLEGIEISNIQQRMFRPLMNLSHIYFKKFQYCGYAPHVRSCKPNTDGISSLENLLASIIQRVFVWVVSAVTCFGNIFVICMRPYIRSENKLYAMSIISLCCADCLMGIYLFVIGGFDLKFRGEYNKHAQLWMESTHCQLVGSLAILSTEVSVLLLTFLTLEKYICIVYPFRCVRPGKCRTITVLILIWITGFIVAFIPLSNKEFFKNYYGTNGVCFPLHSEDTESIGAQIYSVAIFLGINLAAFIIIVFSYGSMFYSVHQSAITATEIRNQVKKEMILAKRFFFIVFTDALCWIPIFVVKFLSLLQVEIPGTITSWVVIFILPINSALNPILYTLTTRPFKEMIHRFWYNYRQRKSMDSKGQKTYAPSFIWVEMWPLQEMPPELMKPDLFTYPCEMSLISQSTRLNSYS
gsp antag = antagonists of gsp mutant (McCune-Albright syndrome); Potency, µM (highest dose often 76.9 µM), actives largely listed as inhibitors; actives 0.4% (n = 340,000); gsp-mutant cells, cAMP HTRF, 30 min; calls by dose curve; cell line not stated here;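 also: intracellular cAMP measured with PDE inhibitor Ro 20-1724 present during compound exposure; nearly all actives have a fitted effect of over 65% in size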
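Measurement of cellular cAMP by homogeneous time-resolved fluorescence following a 30 min compound exposure at 37C. The PDE inhibitor […] was present throughout; the assay buffer was DPBS with 0.05% BSA and 0.005% Tween 20.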
RXFP1 agonist = agonists of human relaxin receptor RXFP1. Q9HBX9. HEK293T-RXFP1 cAMP TR-FRET, 30 min; response scale: percent of porcine relaxin response, buffer zero. Potency, µM (series often up to 57.5 µM), hits mostly activators. actives 0.3% (n = 370,000); active = well fitted activation curve with a large enough effect; inconclusive = small, poorly fitted or top-dose-only effect; also: nearly all actives have a fitted effect of over 60% in size
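Agonist response is measured as cAMP accumulation in an RXFP1-transfected HEK293T line under PDE4 inhibition. Values are scaled between buffer-only and 29 nM porcine relaxin, and EC50s come from standard Hill equation fits.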
pAkt inh = Akt phosphorylation inhibition; Neuro2A IGF-stimulated pAkt S473 HTRF, 20 min; hits give low values; activity change, % for hits at 50 µM; actives 0.32% (n = 360,000); AID 651550; in the data active = activity change below about -80%; inconclusive = mostly about -51% to -80%
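Single-point screen (50 µM final compound) in Neuro2A cells stimulated 20 min with 6 nM IGF at 37 deg C. After lysis, Ser473-phosphorylated Akt read by HTRF (ex 330 nm, em 615/665 nm) as the 665/615 ratio.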
gsp ag = agonists of gsp mutant (McCune-Albright syndrome). gsp mutant cells, cAMP HTRF, 30 min. Potency, µM (doses to about 76.9 µM), actives largely listed as activators. actives 0.13% (n = 340,000); active = well fitted activation curve with a large enough effect; inconclusive = small, poorly fitted or top-dose-only effect, or another doubt; inactive = no such curve, though single readings can be large or run the other way; cell line not stated here;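 also: phosphodiesterase inhibitor Ro 20-1724 added with compounds to block cAMP breakdown; nearly all actives have a fitted effect of over 60% in size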
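Cells stably selected in G418 were plated at 2000/well, grown 16-24 hr, then given compounds in DMSO with the PDE inhibitor […] (300 uM solution added) for 30 min at 37C; cAMP was read by HTRF.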
Of the large screens only hits and unclear results are named; the others gave an inactive call.

Cc1cc(C)c(Cn2c3ccccc3c3cnn(CC(=O)NCCN4CCOCC4)c(=O)c32)c(C)c1	RXFP1 antag -64 (no result: pAkt inh)
CCOc1cc(S(=O)(=O)NCc2ccc(OC)cc2)c(OCC)cc1-n1cnnn1	pAkt inh -92.3%
O=C(COc1ccc(/C=N/NC(=O)C(=O)N2CCCCC2)cc1)Nc1ccccc1Cl	RXFP1 antag -73.1
Cn1cnnc1Sc1nc2c(c(=O)n(C)c(=O)n2C)n1C	gsp ag 22µM (no result: RXFP1 agonist)
COc1cc(C2CC(=O)Nc3cc4c(cc32)OCCO4)cc(OC)c1O (stereo not given)	none (no result: RXFP1 antag, gsp antag, pAkt inh, gsp ag)
O=c1c2cccnc2[nH]c(=S)n1CCCN1CCN(c2ccc(F)cc2)CC1	pAkt inh -111%
CN(Cc1ccccc1)C(=O)c1ccccc1N(C)S(=O)(=O)c1ccccc1	RXFP1 antag -62
COc1ccccc1CNC(=O)c1cc2c(=O)n(Cc3cccs3)ccc2nc1C	none (no result: gsp antag, pAkt inh, gsp ag)
Cc1ccc(C)c(N2CCN(C(=O)C3CCN(S(=O)(=O)c4cccc5nsnc45)CC3)CC2)c1	gsp antag 22.4µM
NS(=O)(=O)c1cccc(NC(=O)c2cc(=O)c3ccccc3o2)c1	gsp ag inconclusive
CCOC(=O)c1c(NC(=O)CSc2nc(C)cc(C)c2C#N)sc(C(C)=O)c1C	RXFP1 agonist 18µM
CC(=O)NCCNc1nc2c(-c3ccccc3)nnn2c2ccccc12	gsp ag 22µM
Cn1c2cc(B(O)O)sc2c2cnn(Cc3ccc(F)cc3F)c(=O)c21	none (no result: RXFP1 antag, gsp antag, pAkt inh, gsp ag)
CN(Cc1ccccc1)C(=O)c1ccc2c(c1)N(Cc1ccc(Cl)cc1)C(=O)c1ccccc1S2=O (stereo not given)	none (no result: RXFP1 antag, gsp antag, pAkt inh, gsp ag)
CC(=O)N1CCOc2ccc(S(=O)(=O)NCCc3ccc(Cl)cc3)cc21	RXFP1 antag -68
CCOC(=O)c1c(NC(=O)CSc2nnc(-c3ccc(OC)cc3)o2)sc2c1CCC2	none (no result: RXFP1 agonist)
COc1ccccc1C(=O)NCc1ccncc1	none
CCc1ccc(C2C(C#N)=C(N)SC(N)=C2C#N)cc1	gsp ag 40µM
COc1cc([N+](=O)[O-])ccc1NC(=O)COC(=O)c1n[nH]c2ccccc12	gsp antag 40µM
CC(C)(C)C1CCc2c(sc(NC(=O)c3cc4ccccc4c(=O)o3)c2C(N)=O)C1 (stereo not given)	none (no result: RXFP1 antag, gsp antag, pAkt inh, gsp ag)
Cc1sc2ncnc(N3CCC(C(=O)NNC(=O)COc4ccc(Br)cc4)CC3)c2c1C	gsp antag 32µM
O=C(NNc1c2ccccc2nc2ccccc12)c1ccc(O)cc1	gsp antag 35.5µM
Cc1ccccc1-n1nc(CO)c(C(=O)NCc2cccs2)n1	none (no result: gsp antag, pAkt inh, gsp ag)
N#CC1=C(N)SC(N)=C(C#N)C1c1ccc(C(F)(F)F)cc1	none (no result: RXFP1 antag, gsp antag, pAkt inh, gsp ag)
CC1=NOC(=O)/C1=C\c1ccc(-c2cccc(Cl)c2)o1	none (no result: RXFP1 antag)
CCCC(=O)Nc1ccc(O)c(C(C)=O)c1	none (no result: gsp antag, RXFP1 agonist, pAkt inh, gsp ag)
COc1ccc2cc(C(=O)NCc3ccc4c(c3)CCN4C(=O)c3ccc(F)cc3)[nH]c2c1	none (no result: gsp antag, pAkt inh, gsp ag)
Cc1nc2c(C(=O)NCCC(C)C)c[nH]n2c(=O)c1Cc1ccccc1F	RXFP1 antag -100.6, gsp antag 20µM (no result: pAkt inh)
CCc1cccc(NC(=O)CCN2C(=O)c3ccccc3Sc3ncccc32)c1	none (no result: gsp antag, pAkt inh, gsp ag)
CCN(CCCNC(=O)c1cc2c(=O)[nH]c3ccc(C)cc3c2s1)Cc1ccccc1	none (no result: gsp antag, pAkt inh, gsp ag)
Cc1oc2ccc(O)c(CN3CCN(C)CC3)c2c1C(=O)Nc1cccc(Cl)c1C	none (no result: gsp antag, pAkt inh, gsp ag)
Cc1ccc(NC(=O)CSc2nc(O)cc(=O)n2-c2ccc(C)cc2)cc1	none
O=C(Nc1nc(-c2ccccc2)cs1)c1ccc(N2CCOCC2)c([N+](=O)[O-])c1	gsp antag 32µM
COc1cc(C2C(C(=O)c3ccco3)=C(O)C(=O)N2c2cc(C)on2)cc(Br)c1O (stereo not given)	pAkt inh -115%
Cc1ccc(-n2c3c(cc(C(=O)Nc4ccccc4C(N)=O)c2=O)C(=O)CC(C)(C)C3)cc1	none (no result: RXFP1 antag, gsp antag, pAkt inh, gsp ag)
COc1ccc(N=C2S/C(=C\c3ccc(OC(C)C(=O)O)c(OC)c3)C(=O)N2CCc2c[nH]c3ccccc23)cc1 (stereo not given)	gsp antag 35µM
CC(C)CCNC(=O)Nc1ccc2c(c1)N(Cc1ccccc1)C(=O)c1ccccc1S2	none (no result: gsp antag, pAkt inh, gsp ag)
Cc1cccc(CNC(=O)Cc2csc3ccccc23)c1	none (no result: gsp antag, pAkt inh, gsp ag)
Cc1cccc(OCCn2c(-c3ccco3)nc3ccccc32)c1	gsp antag 35µM
Cc1ccc(S(=O)(=O)CCc2nc3ccccc3s2)cc1	pAkt inh -101%
Cc1cc(C)nc(NS(=O)(=O)c2ccc(NC(=O)COc3ccc(C(C)(C)C)cc3)cc2)n1	RXFP1 antag -86 (no result: gsp antag, pAkt inh, gsp ag)
CCOc1ccc(S(=O)(=O)NCc2ccc(Cl)cc2)c2cccnc12	none
CC(C)c1ccc(NS(=O)(=O)c2ccc3nc(-c4ccccc4)[nH]c3c2)cc1	RXFP1 antag -69 (no result: gsp antag, pAkt inh, gsp ag)
CC(C)N(Cc1ccccc1)C(=O)COC(=O)c1cc(S(=O)(=O)N(C)C)ccc1N1CCCC1	RXFP1 antag -75 (no result: RXFP1 agonist)
CSc1nc(C)cc(SCC(=O)Nc2ccccc2)n1	gsp antag inconclusive, gsp ag 32µM
COc1ccccc1NC(=O)CCCc1nnc2n(C)c(=O)c3sccc3n12	RXFP1 agonist 4.47µM, gsp ag 12.6µM
COCCn1c(CN2CCN(C(=O)c3ccco3)CC2)nc2c1c(=O)n(C)c(=O)n2C	gsp ag 17.8µM
O=C(Cn1ncc2ccsc2c1=O)N1CCN(c2ccc(Cl)cc2)CC1	none (no result: RXFP1 antag, gsp antag, pAkt inh, gsp ag)
CSCCC(NS(=O)(=O)c1ccc2c(c1)c(=O)n(C)c(=O)n2C)C(=O)NC1CCN(Cc2ccccc2)CC1 (stereo not given)	RXFP1 agonist 18µM
O=C(CC1N=C2c3ccccc3N=C(SCc3ccc(Cl)cc3)N2C1=O)NCCc1ccccc1 (stereo not given)	none (no result: gsp antag, pAkt inh, gsp ag)
O=c1c2ccccc2nc(N2CCN(c3cccc(Cl)c3)CC2)n1-c1ccccc1	none (no result: gsp antag, pAkt inh, gsp ag)
Cc1nn(C)c(C)c1S(=O)(=O)N1CCCC(C(=O)N2CCN(c3ccc(Cl)cc3)CC2)C1 (stereo not given)	gsp antag inconclusive, pAkt inh -107.1%
Cc1ccccc1NC(=O)c1cc(=O)c2ccccc2o1	pAkt inh -110%
CCN1CCN(C(=S)c2ccc(Cl)cc2)CC1	pAkt inh -115%
Cc1sc2ncnc(N3CCC(C(=O)NNC(=O)COc4ccc(Cl)cc4)CC3)c2c1C	gsp antag 32µM, gsp ag inconclusive (no result: RXFP1 agonist)
COc1ccc(N2CC(NS(=O)(=O)c3cccs3)CC2=O)cc1OC (stereo not given)	RXFP1 antag -82.1
c1ccc2c(c1)CCc1ccccc1N2	none (no result: gsp antag, RXFP1 agonist, pAkt inh, gsp ag)
COc1ccc(N2CCN(C(=O)CCCCCn3c(=S)[nH]c4ccc(N5CCOCC5)cc4c3=O)CC2)cc1	RXFP1 antag -98.4 (no result: gsp antag, RXFP1 agonist)
O=C(NCc1ccco1)c1ccc2c(c1)N(Cc1ccccc1)C(=O)c1ccccc1S2(=O)=O	none (no result: gsp antag, pAkt inh, gsp ag)
COc1ccc(Cl)cc1NC(=O)NC1CCCCC1	pAkt inh -127%
Cc1ccc(NC(=O)Nc2nnc(SCC(=O)N3CCC(C)CC3)s2)cc1	none (no result: gsp antag, pAkt inh, gsp ag)
Fc1ccc(CN2CCc3nc(N4CCN(c5ccccc5F)CC4)ncc3C2)c(F)c1	none (no result: gsp antag, pAkt inh, gsp ag)
